From PubChem BioAssay AID489017 (The Scripps Research Institute Molecular Screening Center, 2010) come the findings set out here.

This experiment deals with Rolipram. Briefly: receptor, enzyme and CYP inhibition profiling – biochemical, Ricerca HitProfilingScreen, CYP450, selectivity assay for S1P4 antagonist project, profiling panel (AID 489017). The following applies: Ricerca receptor/enzyme binding panel plus CYP450, at 10 µM, active compounds read high.

Values without a mark were called inactive. The rule behind the calls is not given here.

The term inhibition denotes the change of the read-out against control, counted positive when it falls.

In the case of `CCc1cccc(CC)c1NC(=O)c1ccc(-c2cc(Cl)ccc2Cl)o1`, the inhibition is -2%.
